Data from PubChem BioAssay AID504832 (National Center for Advancing Translational Sciences (NCATS), 2011).
The whole screen tested about 310,000 compounds, of which about 18,000 (5.8%) were called active. Another 22% or so got no clear call; they are omitted. The call rests on the fitted dose curve; in most records, active means well fitted inhibition curve with a large enough effect; inconclusive means small, poorly fitted or top-dose-only effect, or another doubt; inactive means no such curve, though single readings can be large or run the other way. The entries come from a sample that favours actives as a whole. A call without a number means that no potency is given here.
Potency means the concentration at half of the fitted maximal effect.

Assay: Primary qHTS for delayed death inhibitors of the malarial parasite plastid, 48 hour incubation
Settings: P. falciparum luciferase growth in erythrocytes; series mostly up to 28.7 µM
In short: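 Luciferase-expressing parasites in RBCs, 2% Hct / 0.1% parasitemia final; RPMI 1640 + 0.5% Albumax; 37 C, 5% CO2, one generation; luminescence read-out, lower signal = inhibition.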
In the case of `Cc1ccccc1OCC(=O)NNC(=O)c1cc(S(=O)(=O)N(C)C)ccc1N1CCCC1`, the Potency is reported as “inactive”. With `O=C(Nc1ccc(NC(=O)c2ccco2)c(Cl)c1)c1cccc([N+](=O)[O-])c1` the Potency was 10.4 µM (active). In the case of `COc1ccccc1NC(=O)CSc1nnc(CNC(=O)c2ccccc2F)o1`, the Potency is reported as “inactive”. In the case of `COc1ccccc1CNC(=O)CN1CCC(n2cnc3cc(F)ccc32)CC1`, the Potency is reported as 10.4 µM (active). For `COc1ccc(O)c(/C=N/N=C/c2cccc([N+](=O)[O-])c2)c1`, the Potency was “inactive”. For `COc1ccc(CNC(=O)[C@H](Cc2c[nH]c3ccccc23)NC(C)=O)cc1OC`, the Potency was “inactive”. For `O=C(CNS(=O)(=O)c1ccccc1)N1CCN(C(=O)c2ccco2)CC1`, the Potency was “inactive”. For `O=C(COC(=O)C1CC2CCCC(C1)C2=O)NC(=O)c1ccccc1` (stereo not drawn), the Potency was “inactive”. With `COc1cccc(NC(=O)c2ccccc2N(Cc2ccccc2)S(C)(=O)=O)c1` the Potency was “inactive”. With `COc1ccc(C(=O)/C=C/c2cccnc2)c(OC)c1` the Potency was 11.7 µM (active). For `CC1CCCC(NC(=O)c2cc(-c3ccncc3)nc3ccccc23)C1C` (stereo not drawn), the Potency was “inactive”. With `O=c1[nH]c(N2CCOCC2)nc2ccccc12` the Potency was “inactive”. With `COC(=O)C1C(=O)NCC1c1ccc(OC)cc1` (stereo not drawn) the Potency was “inactive”. With `Cc1ccc2[nH]c(=O)c(CC(=O)O)c(-c3ccccc3)c2c1` the Potency was “inactive”. For `CCN1CCN(c2ccc(NC(=O)c3cnccn3)cc2)CC1`, the Potency was “inactive”. For `CSCc1nnc(NC(=O)c2ccc(S(=O)(=O)N3CCCCC3C)cc2)o1` (stereo not drawn), the Potency was “inactive”. With `Cc1ccc(N2C(=O)CC(Nc3cccc4ccccc34)C2=O)cc1` (stereo not drawn) the Potency was “inactive”. With `COc1cccc(-n2c(N)cc(=O)nc2SCC(=O)Nc2cc(C)on2)c1` the Potency was “inactive”. With `Cc1c(C(=O)NC(C)C2CC3CCC2C3)cccc1[N+](=O)[O-]` (stereo not drawn) the Potency was “inactive”. In the case of `O=C(CC1CCCCC1)Nc1c2c(nn1-c1ccc(F)cc1)CS(=O)(=O)C2`, the Potency is reported as “inactive”. For `CCn1cc(C(=O)N2CC(C)CC(C)C2)c(=O)c2cc(S(=O)(=O)N3CCCC3)ccc21` (stereo not drawn), the Potency was “inactive”. With `CC(=C1C(=O)c2ccccc2C1=O)N1CCN(c2ccccn2)CC1` the Potency was “inactive”. In the case of `CC(=O)Nc1ccc(NC(=O)C(C)OC(=O)C2CC(=O)N(CCc3ccccc3)C2)cc1` (stereo not drawn), the Potency is reported as “inactive”. With `CN(CCO)Cc1csc2ccc(Br)cc12` the Potency was “inactive”. With `Cc1cc(=O)n2nc(N3CCC(C(=O)Nc4c(F)c(F)c(F)c(F)c4F)CC3)sc2n1` the Potency was “inactive”. With `O=C(c1c(F)cccc1F)N1CCN(c2ncc(Br)cn2)CC1` the Potency was “inactive”. In the case of `Cc1ccc(S(=O)(=O)CCC(=O)Nc2nnc(CC(C)C)s2)cc1`, the Potency is reported as “inactive”. With `O=C(Nc1cccc(S(=O)(=O)NC2=NCCC2)c1)C1CCCCC1` the Potency was “inactive”. With `O=C(CCl)Nc1cccc(CP(=O)(c2ccccc2)c2ccccc2)c1` the Potency was 10.4 µM (active). In the case of `CN(C)CCCCCN(C)Cc1cc2ccccc2o1`, the Potency is reported as 4.65 µM (active). With `O=C(OCC(=O)N(CCc1ccccc1)Cc1ccccc1)c1ccccc1[N+](=O)[O-]` the Potency was “inactive”. For `N#C/C=C\Oc1ccc(Cl)cc1N`, the Potency was 7.38 µM (active). In the case of `COc1ccc2nc(NC3=NCN(CC4CCCO4)CN3)nc(C)c2c1` (stereo not drawn), the Potency is reported as 11.7 µM (active). For `CCCCN(CC)C(=O)c1ccc2c(c1)OCO2`, the Potency was “inactive”. With `CCOc1ccc(-c2nnc3ccc(SC)nn23)cc1` the Potency was “inactive”. With `CCOC(=O)C1(Cc2cccc(OC)c2)CCCN(C(=O)CCSC)C1` (stereo not drawn) the Potency was “inactive”. With `Cc1ccc(N(C(=O)c2sc(C)nc2C)C(C(=O)NC(C)(C)C)c2ccncc2)cc1` (stereo not drawn) the Potency was “inactive”. For `CCCCn1c(CN2CCN(CCO)CC2)nc2ccccc21`, the Potency was “inactive”. In the case of `Cc1cc(C)n(-c2nnc(N3CCN(c4ccccc4)CC3)nn2)n1`, the Potency is reported as 0.329 µM (active). For `COc1ccc(Br)cc1/C=N/n1c(C)nnc1C`, the Potency was “inactive”. For `Cc1ccccc1NC(=O)COc1cccc2c1CCNC2=O`, the Potency was “inactive”. For `CC1CC(C)(C)NC(=S)N1CCC(=O)N1CCN(Cc2ccccc2)CC1` (stereo not drawn), the Potency was “inactive”. For `Cc1ccc(CN(C)Cc2cc(=O)oc3cc(C)c(Cl)cc23)cc1`, the Potency was “inactive”. For `CCN1CCN(C(c2cccnc2)c2cc(Cl)c3cccnc3c2O)CC1` (stereo not drawn), the Potency was 4.15 µM (active). In the case of `Cc1nc(NC(=O)c2ccc3c(c2)OCCO3)ccc1Br`, the Potency is reported as “inactive”. In the case of `Cc1[nH]c2ccc(C(=O)N3CCN(C)CC3)cc2c1C`, the Potency is reported as “inactive”. For `CC1CCCCN1CCCNC(=O)Cn1ncc2c([nH]c3ccccc32)c1=O` (stereo not drawn), the Potency was “inactive”. With `O=C(COC(=O)Cc1ccccc1F)NNC(=O)c1ccc(Cl)cc1` the Potency was “inactive”. With `Cc1ccc(C(=O)Nc2ccc3c(c2)OCO3)cc1S(=O)(=O)N1CCCCC1` the Potency was “inactive”. For `Cn1ccc(=Nc2ccc(NC(=O)c3ccc(N=c4ccn(C)c5ccc([N+](=O)[O-])cc45)cc3)cc2)cc1`, the Potency was 0.233 µM (active). With `COc1cc2c(cc1O)[C@H](Cc1ccc(Oc3cc(C[C@@H]4NCCc5cc(OC)c(O)cc54)ccc3O)cc1)NCC2` the Potency was 0.738 µM (active). With `O=C(COC(=O)c1ccccc1F)Nc1cc(S(=O)(=O)N2CCOCC2)ccc1N1CCCC1` the Potency was “inactive”. With `CC1CCN(S(=O)(=O)c2ccc3c(c2)n(C)c(=O)n3C)CC1` the Potency was “inactive”. In the case of `CCCOc1ccc(C(=O)C(CCC(CNCC)C(=O)c2ccc(OCCC)cc2)CNCC)cc1` (stereo not drawn), the Potency is reported as 1.85 µM (active). With `COc1ccc(CNC(=O)COC(=O)/C=C/c2ccc(S(=O)(=O)N3CCOCC3)cc2)cc1` the Potency was “inactive”. In the case of `COc1ccc(C)cc1N(CC(=O)NC(C)c1ccccc1)S(C)(=O)=O` (stereo not drawn), the Potency is reported as “inactive”. In the case of `CC(=O)NCc1ccc(-c2csc(NC(=O)CCCc3nc4ccccc4c(=O)[nH]3)n2)cc1`, the Potency is reported as 9.28 µM (active). In the case of `CCOc1ccccc1NS(=O)(=O)c1c[nH]c(C(=O)OC)c1`, the Potency is reported as “inactive”. For `CC(=O)Nc1ccc(NC(=O)CCN2C(=O)C3CC=CCC3C2=O)cc1` (stereo not drawn), the Potency was “inactive”. With `CCN(CC)c1ccc(S(=O)(=O)N2CCOCC2)cc1NC(=O)CSc1cccc[n+]1[O-]` the Potency was “inactive”. For `Oc1ccc2ccccc2c1N=Nc1nccs1`, the Potency was 13.1 µM (active). With `O=c1ccc(-c2ccc(S(=O)(=O)Nc3ccccc3)o2)n[nH]1` the Potency was “inactive”. In the case of `CCCSc1nc2c(c(=O)[nH]c(=O)n2C)n1CCc1ccccc1`, the Potency is reported as “inactive”.
